In the library only some 4.2% were active in any assay of this set; here they are far more common.
hgDAF-12 ag: hgDAF-12 agonism, primary luciferase screen; HEK293 GAL4-hgDAF12 UAS-luciferase reporter, agonist luminescence; normalized to butyrate control; activation, % at 6.8 µM; hit rate 1.8% among 370,000;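 active = activation above a cutoff set at the mean of all screened compounds plus 3 SD, cut at about 10% in these data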;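 note: 0% = DMSO wells and 100% = sodium butyrate wells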
DAX1 StAR inh: blocks DAX1 repression of SF-1 activated StAR promoter. HEK293T StAR-luciferase reporter, SF-1/DAX-1 repression relief. inhibition, % at 6.8 µM. hit rate 1.1% among 370,000;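 active = inhibition above the mean over all tested compounds plus 3 SD, cut at about 3.6% in these data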;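 note: 0% = DAX-1 cells with DMSO and 100% = cells lacking DAX-1 with DMSO; higher inhibition means more luminescence from relief of DAX-1 repression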
ssDAF12 agonist: S. stercoralis DAF-12 activation, primary screen; HEK293 ssDAF-12/GRIP1 lit1-tk-luc reporter, luminescence; % of 3 µM dafachronic acid response; hit rate 1% among 370,000; activation, % at 6.8 µM;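 active = activation above the mean over all tested compounds plus 3 SD, cut at about 0.9% in these data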;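 note: 0% = DMSO-only wells and 100% = 3 µM delta7-dafachronic acid wells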
SMARCA2 activ: increases SMARCA2 function in MMTV reporter cells | MG213 cells, MMTV-luciferase reporter, dexamethasone, overnight | activation, % at 9.1 µM | hit rate 1% among 370,000 | AID 652017; in the data active = activation above about 7.8%;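 note: 0% = vehicle wells and 100% = reference activator wells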
hcDAF-12 act: H. contortus DAF-12 activation, primary screen. HEK293 hcDAF-12 lit1-tk-luc reporter, luminescence; 0% DMSO, 100% Δ7-dafachronic acid. hit rate 1.4% among 370,000. activation, % at 6.8 µM;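 active = activation above the mean of all tested compounds plus 3 SD, cut at about 5.5% in these data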;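 note: 100% = response to 3 µM Δ7-dafachronic acid high control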
Numbers without * were called inactive; · = not tested or not shown.

SMILES	hgDAF-12 ag	DAX1 StAR inh	ssDAF12 agonist	SMARCA2 activ	hcDAF-12 act
CSc1nc2ccc(NC(=O)c3ccc(Cl)s3)cc2s1	1.7	4.1*	-1.2	3.4	-0.3
COC1=C[C@H](C(=O)N[C@H]2CCCC[C@@H]2NC(C)=O)[C@@]2(C)Cc3ccccc3[C@H]2CC1=O	-1.9	-0.9	-1.5	-0.9	-0.7
COc1ccc(-c2nc3c([nH]2)c(=O)n(C)c(=O)n3C)c(OC)c1	2.6	0.3	1.1*	0.7	2.9
COCCSc1ncccc1-c1nc2ccccc2[nH]1	3.3	-0.2	0.1	-1.2	0.2
Oc1ccc(C2CNCc3sccc32)cc1O (stereo not drawn)	0.2	-0.2	1.0*	-0.8	-2.2
CCCC1CCC2(CCCN2CCOC(=S)Nc2ccccc2Br)CC1 (stereo not drawn)	1.3	·	-1.0	·	-1.4
COc1ccc(N2C(=O)c3n[nH]c(C)c3C2c2ccc(F)cc2)cc1 (stereo not drawn)	1.9	1.5	-0.7	0.1	2.2
Oc1ccccc1-c1nc(N2CCCC2)c2ccccc2n1	-2.2	0.2	-0.9	1.8	-1.3
COc1ccc(C2CC(c3ccc(Cl)cc3)=NN2c2ccc(S(N)(=O)=O)cc2)cc1 (stereo not drawn)	0.9	-1.4	-0.8	-5.8	-0.2
N#CC1=C(N)Nc2nc3ccccc3n2C1c1ccc(F)cc1 (stereo not drawn)	-1.7	-0.9	1.3*	-1.6	-2.1
CC(=O)Nc1ccc(NC(=O)Nc2ccccc2C)cc1	2.1	0.5	-1.1	2.5	-1.7
C=CCN(C)CC#CCCCCl	0.0	2.4	-0.9	-2.5	0.2
Cc1cc(NCCCn2ccnc2)n2nc(-c3ccc(Cl)cc3)cc2n1	3.1	0.0	-1.1	1.9	3.2
O=C(Nc1ccccc1)Nc1cccn(Cc2c(F)cccc2Cl)c1=O	10.5*	1.7	-1.9	-4.0	-0.6
Cc1nn(-c2ccccc2)c2sc(C(=O)NCc3ccc4c(c3)OCO4)cc12	5.7	-0.7	-1.9	-4.6	-2.3
c1ccc(-c2nc3ccccc3n2C(c2ccccc2)c2nc3ccccc3[nH]2)cc1 (stereo not drawn)	12.5*	3.6	0.3	-0.5	4.8
COC(=O)[C@]12C[C@H](CC(=O)N3CCCC3)C(=O)N(CCc3ccc(OC)c(OC)c3)C1=C[C@H](C1CCCC1)O[C@@H]2C	1.6	-1.3	-2.0	-1.5	-0.4
COc1ccc(S[C@]2(C(=O)N3CCOCC3)CC(=O)N(c3ccc(C#N)cc3)[C@@H]2c2ccc(OC)cc2)cc1	-1.8	-1.7	-1.1	-2.3	-2.1
Cc1ccc2nc(-c3ccc(-c4ccccn4)s3)cn2c1	11.7*	1.3	0.2	2.4	3.6
O=C(N/N=C/c1ccoc1)c1ccccc1	10.7*	6.4*	1.1*	2.9	3.8
CCCCCCn1cc(CN2CC(N3CCN(C4CCN(C)CC4)CC3)CS2(=O)=O)nn1 (stereo not drawn)	-3.7	4.4*	-1.0	-4.8	-0.7
COC(=O)[C@]12C[C@H](CC(=O)N3CCCC3)C(=O)N(CCC3=CCCCC3)C1=C[C@H](C1CCCC1)O[C@@H]2C	0.7	-1.1	-1.7	1.4	-3.5
COC(=O)[C@]12C[C@H](CC(=O)NCC3CCCCC3)C(=O)N(Cc3cccc4ccccc34)C1=C[C@H](C(C)(C)C)O[C@@H]2C	3.4	-0.2	-0.9	-3.2	3.8
O=C(NN=Cc1ccc2c(c1)OCO2)c1ccncc1	-1.2	0.6	-0.7	1.8	0.3
C=CCn1c(C)cc(C(=O)CSc2nnc(C3CC3)n2C2CC2)c1C	3.2	4.2*	-0.2	-0.7	-0.2
SMILES	hgDAF-12 ag	DAX1 StAR inh	ssDAF12 agonist	SMARCA2 activ	hcDAF-12 act
O=C(NC(Cc1c[nH]c2ccccc12)C(=O)O)/C(=C/c1ccc(F)cc1)NC(=O)c1ccccc1 (stereo not drawn)	1.9	0.0	0.9*	0.4	5.5
COCCNC(=O)c1cc2c(s1)-c1ccc(Cl)cc1SC2	12.8*	2.2	0.7	3.2	0.7
Cc1ccc(N=CNc2ccc(C)cc2C)c(C)c1	-1.0	-0.4	1.8*	-4.9	0.3
COc1cccc(C(=O)NNC(=O)c2ccc3ccccc3c2O)c1	4.2	0.3	1.6*	-2.5	4.2
COc1cccc(CSc2nc3ccccc3[nH]2)c1	12.8*	2.1	-0.6	2.9	0.8
COCCN(C(=O)CCC(=O)Nc1cc(C)on1)C(C(=O)NC(C)(C)C)c1ccccc1Cl (stereo not drawn)	0.2	-0.2	-0.7	7.8*	1.2
CCOc1ccccc1C(=O)NC(C(=O)OCn1nnc2ccccc2c1=O)C(C)C (stereo not drawn)	-0.9	0.0	-0.7	-4.3	-0.8
O=C(Nc1ccc(Cl)cn1)Nc1ccccc1F	8.4	0.4	1.6*	4.3	0.9
Cc1ccc(OCC(=O)N/N=C/c2c[nH]c3ccccc23)c([N+](=O)[O-])c1	2.2	-0.7	-0.5	2.7	6.2*
CN1CCC(=NNC(=O)c2cc(-c3ccc(Cl)cc3)n[nH]2)CC1	7.5	1.3	-1.7	-1.0	-1.3
c1cc(Nc2ncnc3sc4c(c23)CCC4)ccn1	-1.4	0.6	-1.3	0.2	0.0
O=C(NCCc1ccccc1)c1cccc(Br)c1	5.8	1.1	-0.2	2.2	0.6
Cc1ccc(C(=O)O/N=C(\N)c2cccc([N+](=O)[O-])c2)cc1	5.8	1.4	-0.4	4.3	-0.2
CCc1c(-c2cccc(Br)c2)ncn1CCc1ccccc1OC	-0.2	-1.6	-1.6	-3.9	-2.4
COc1cccc(/C=C/C(=O)OCC(=O)c2ccccc2)c1OC	12.6*	3.1	-0.1	4.0	6.1*
COc1ccc(/C=C2\SC(=O)N(CC(=O)N(C)C3CCS(=O)(=O)C3)C2=O)cc1 (stereo not drawn)	1.6	1.4	1.0*	-1.0	1.8
CSc1ccccc1OCc1cc(C(=O)N2CCN(c3ccccc3)CC2C)no1 (stereo not drawn)	3.0	-0.1	-0.2	1.5	3.9
COc1cc2c(cc1OC)C(c1cc3cc4c(cc3[nH]c1=O)OCO4)N(C(=O)C1CC1)CC2 (stereo not drawn)	-2.5	1.0	-1.3	-1.9	-1.6
CSc1nc2ccc(NC(=O)COc3ccccc3F)cc2s1	8.7	3.7*	-0.4	2.3	3.4
COc1ccc(C2NCCc3c2[nH]c2ccccc32)cc1CSc1nc2ccccc2s1 (stereo not drawn)	2.0	0.6	0.5	-0.7	5.7*
CSc1ccc(C(=O)N2CCc3ccc(NC(=O)c4ccccn4)cc3C2)cc1	3.2	1.3	-1.4	2.2	-0.1
O=C(CSc1cccs1)Nc1ccc2ccccc2c1	9.0	-0.2	-1.0	6.1	-0.8
C=CCN1C(C(=O)OCC)CSCCS1(=O)=O (stereo not drawn)	-0.6	-1.2	-1.0	-3.5	-0.8
NC(Cc1ccc(O)cc1)C(=O)NN=Cc1ccccc1O (stereo not drawn)	1.9	0.0	-0.9	3.8	1.8
O=C(NC1CCC1)C1CCC(=O)N(Cc2cccc(F)c2)C1 (stereo not drawn)	-1.1	-0.7	-0.9	-2.2	-1.2
CCN(CCc1ccccc1)c1ccc2c(c1)C1CC2CCN1C(=O)OCc1ccccc1 (stereo not drawn)	1.1	1.0	1.6*	-0.7	0.1
Cc1cc(O)cc(O[C@H]2OC(CO)[C@H](O)[C@@H](O)[C@H]2O)c1 (stereo partly drawn)	1.8	-0.4	-0.9	0.9	2.4
Cc1cc(=O)n2[nH]c(-c3ccc(F)cc3)cc2n1	3.3	0.5	-0.7	6.0	1.4
CCCN(CCC)CCCNC(=O)c1cc2c(=O)n(C)c3ccccc3c2n1C	-0.3	5.0*	-0.1	0.2	1.9
